Shown are actives, neighbours in structure and some others; about 2.8% of the full set was active somewhere.
hERG WT inh = KCNH2 (human, wildtype) channel inhibition; Q12809; U2OS, BacMam KCNH2, thallium flux FluxOr; hits give low values; activity change, % at 1.84 µM; hit rate 0.37% among 340,000; AID 720551;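 active means maximum activity change below -70%; inconclusive means maximum activity change between -70% and -50%; inactive means maximum activity change above -50%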; further: on the % scale 0 is the no-effect control and ±100 the full control effect
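U2OS cells transduced with wild-type KCNH2 virus are loaded with FluxOr dye for 45 min, and thallium flux is measured in kinetic reads before and after stimulation buffer. Rate constants are normalized to DMSO controls.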
GLS inhibitor = inhibitors of human glutaminase (GLS); AID 624170; Potency, µM (highest dose often 45.5 µM), without a hit: top-dose activity change, negative = inhibition, actives largely listed as inhibitors; O94925; GLS enzymatic activity, qHTS titration; hit rate 0.21% among 410,000; further: potency means the concentration at half of the fitted maximal effect; on the % scale 0 is the no-effect control and ±100 the full control effect
Target sequence (O94925 whole entry, looked up): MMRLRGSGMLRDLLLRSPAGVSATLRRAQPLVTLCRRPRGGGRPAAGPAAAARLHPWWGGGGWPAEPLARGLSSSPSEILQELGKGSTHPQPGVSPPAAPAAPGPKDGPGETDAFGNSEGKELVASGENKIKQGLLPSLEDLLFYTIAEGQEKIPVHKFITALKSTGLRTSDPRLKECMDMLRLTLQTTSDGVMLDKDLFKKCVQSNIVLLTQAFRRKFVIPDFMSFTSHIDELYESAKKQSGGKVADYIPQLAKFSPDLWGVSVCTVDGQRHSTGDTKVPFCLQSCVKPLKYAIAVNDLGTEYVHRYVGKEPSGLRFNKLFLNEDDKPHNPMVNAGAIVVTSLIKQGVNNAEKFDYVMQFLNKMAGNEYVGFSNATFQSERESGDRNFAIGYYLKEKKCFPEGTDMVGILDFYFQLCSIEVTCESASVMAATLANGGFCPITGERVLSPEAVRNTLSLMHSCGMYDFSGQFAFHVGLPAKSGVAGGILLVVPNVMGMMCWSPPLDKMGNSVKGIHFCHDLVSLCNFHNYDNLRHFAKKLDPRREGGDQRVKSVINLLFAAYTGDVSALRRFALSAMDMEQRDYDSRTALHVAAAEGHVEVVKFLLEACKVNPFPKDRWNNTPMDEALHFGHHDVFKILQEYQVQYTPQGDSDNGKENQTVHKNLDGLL
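Human kidney-isoform GLS in 45 mM KH2PO4 pH 8.2, 0.02% Tween-20, with compound, started with 1mM L-Glutamine (added stock). Glutamate oxidase/HRP/Amplex red coupled fluorescence read at start and after 30 min at RT.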
GLP-1R inv ag = acts as inverse agonist at human GLP-1 receptor. P43220. HEK293 GLP-1R CRE-luciferase, luminescence, 24 h; GLP-1R form is constitutively active. Potency, µM (doses to about 38.3 µM), without a hit: at the top dose activity change, negative = inhibition, most hits filed as inhibitors. hit rate 1.6% among 410,000. AID 624417; further: potency means the concentration at half of the fitted maximal effect; on the % scale 0 is the no-effect control and ±100 the full control effect; nearly all actives have a fitted effect of over 55% in size
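Inverse agonists were sought by their lowering of basal cAMP reporter luciferase output in HEK293 cells stably carrying constitutively active human GLP-1R, after 24 h compound treatment.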
KCNH2 3.1 inh = blocks the human KCNH2 3.1 channel isoform; AID 720553; hit rate 0.95% among 340,000; U2OS KCNH2 3.1, thallium flux FluxOr; hits give low values; activity change, % (tested at about 1.8 µM);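 active means maximum activity change below -70%; inconclusive means maximum activity change from -70% to -50%; inactive means maximum activity change above -50%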;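 further: thallium influx rate constant from kinetic fluorescence after stimulation buffer; on the % scale 0 is the no-effect control and ±100 the full control effect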
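Normalized rate constant (relative to positive and negative DMSO controls) derived from a 2 min kinetic fluorescence read after stimulation; U2OS cells expressing the 3.1 isoform via virus at 1.77 x 10^8 /mL.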
HEK293 tox = cytotoxicity in counter-screen for GLP-1R inverse agonists. HEK293 cAMP-luciferase reporter cells, luminescence, 24 h. Potency, µM (series often up to 38.3 µM), without a hit: at the highest dose activity change, negative = inhibition, hits mostly inhibitors. hit rate 0.13% among 410,000. AID 624418;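 further: loss of luciferase light is scored as toxicity; potency means the concentration at half of the fitted maximal effect; on the % scale 0 is the no-effect control and ±100 the full control effect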
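Step one: seed cells (200 cells/uL, DMEM with 10% Nu serum, 1% pen-strep). Step two: 12-hour incubation at 37 deg C. Step three: pin 23 nL compound, incubate 24 hr. Step four: add luciferase reagent, read luminescence 12 min later.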
GLP1R ag = GLP-1 receptor (human) agonism. P43220. HEK293 GLP-1R CRE-luciferase, luminescence, 4-6 h; cells express a hypersensitive GLP-1R form. Potency, µM (doses to about 45.6 µM), inactives show at the top dose activation, hits mostly activators. hit rate 0.007% among 380,000. AID 624172; further: potency means the concentration at half of the fitted maximal effect; % of control where 0% means no effect
* = called active by the depositor; ? = inconclusive; · = no result given; [ ] = another dose, or the depositor's remark. Unless noted, the call rests on the fitted dose curve; in most records, active means well fitted curve in the direction sought with a large enough effect; inconclusive means small, poorly fitted or top-dose-only effect, or another doubt; inactive means no such curve, though single readings can be large; an effect the other way counts as inactive or inconclusive.

SMILES | hERG WT inh | GLS inhibitor | GLP-1R inv ag | KCNH2 3.1 inh | HEK293 tox | GLP1R ag
CCn1c(CCCOc2ccc(Cl)cc2Cl)nnc1SCC(=O)Nc1cc(F)ccc1C | -13 | 1% | 11µM* | -17 | -27% | 11%
NS(=O)(=O)c1ccc(NC(=S)N2CCN(Cc3ccc(Cl)c(Cl)c3)CC2)cc1 | -7 | 9% | 8.9µM* | 13 | -4% | 5%
CCOC(=O)CC(=O)CSc1nc2c(cc1C#N)CCCCCC2 | -116* | 0% | 0% | -13 | 8% | -2%
COc1ccc(-c2[nH]nc3nc(-c4cc(Br)ccc4OC)cc(C(=O)O)c23)cc1 | · | 4% | -6% | · | -4% | ·
Cc1cccc(C(=O)OC(C)C(=O)Nc2ccc(S(=O)(=O)N3CCCC3)cc2)c1O (centres undefined) | 6 | 10% | ? | -7 | ? | -28%
N#CC1=C(SCC(=O)NC2CC2)NC(=O)C(C#N)C12CCCCC2 (centres undefined) | -13 | 29% | 2% | 5 | 5% | -1%
COc1ccccc1C(c1nnnn1CCc1ccccc1)N1CCCCCC1 (centres undefined) | 12 | 23% | 11µM* | -19 | -18% | 3%
Clc1ccc(CN2CCN(c3ncnc4scc(-c5cccs5)c34)CC2)cc1 | -46 | 18% | ? | -83* | 1% | 4%
OCCOCCn1c(C2CCCN2c2nc(-c3ccc(F)cc3)cs2)nc2cc(C(F)(F)F)ccc21 (centres undefined) | -103* | -2% | -10% | -101* | 10% | -3%
C[C@H](OC(=O)N1CCN(C(c2ccccc2)c2ccccc2)CC1)[C@@H]1O[C@@]2(C)CCC[C@H]1O2 | 1 | 12% | 10µM* | 25 | 33% | 16%
CC(C)(C)OC(=O)N[C@@H](C(=O)OC(C)(C)C)c1ccccc1 | -9 | 1% | -25% | -86* | 13% | 14%
COc1ccc(F)cc1CN1CCN(CC(=O)Nc2ccccc2C(=O)NC2CC2)CC1 | -107* | 0% | -23% | -106* | -14% | 0%
O=C(NC1CCCCC1)c1cc(-c2ccc(F)cc2)on1 | 3 | -17% | 0% | 0 | 11% | 38%
CCOC(=O)N1CCN(C(=O)CN(c2cc(C)ccc2OC)S(=O)(=O)c2ccc(C)cc2)CC1 | · | 2% | 1% | · | 1% | 2%
O=C(c1ccco1)N(CCC(c1ccccc1)c1ccco1)Cc1ccc(F)cc1 (centres undefined) | 9 | 0% | 0% | 2 | 8% | ?
CCOc1ccc(CCNC(=O)C(CC)n2nc(C)c3c(C)n(-c4ccccc4)nc3c2=O)cc1 (centres undefined) | · | -6% | -23% | · | -10% | ·
CCCSc1nc2sc3c(c2c(=O)n1CC)CC(C)(C)OC3 | 1 | -2% | 10µM* | -11 | -13% | 20%
CCOc1ccc(C(=O)N2CCC3(CC2)NCCc2[nH]cnc23)cc1 | -14 | 5% | 15% | -89* | 6% | 1%
O=c1cc(CSc2n[nH]c(-c3ccccc3)n2)[nH]c2ccccc12 | · | -1% | 28% | · | 1% | ·
COc1cccc(NC(=O)c2cnc(SCC(=O)N3CCOCC3)n(C)c2=O)c1 | · | 0% | -4% | · | 0% | ·
CC(=O)c1ccc(N2CCN(C(=O)c3ccc(NC4=NC5CS(=O)(=O)CC5S4)cc3)CC2)cc1 (centres undefined) | 0 | -4% | 4% | -9 | 20% | -1%
Cc1ccccc1N1CCN(Cc2c[nH]c3ccccc23)CC1 | 21 | 18% | ? | -85* | ? | -2%
O=C(Nc1ccc(F)cc1)C(=O)c1c(O)[nH]c2ccc([N+](=O)[O-])cc12 | -18 | 2% | 14% | -82* | -17% | -4%
CCOC(=O)c1c(NC(=O)C(NCCN(C)C)c2ccccc2)sc2c1CCCC2 (centres undefined) | -1 | ? | ? | -6 | 4µM* | 20%
O=C(Nc1cccc(F)c1)c1ccc2c(c1)N(Cc1ccccc1)C(=O)c1ccccc1S2(=O)=O | · | -1% | -12% | · | 12% | 1%
O=C(CSc1nnc(CNC(=O)c2cccc(C(F)(F)F)c2)o1)NC1CCCCC1 | 27 | 7% | ? | -20 | -2% | -5%
